The record followed here is PubChem BioAssay (EPA / NIEHS).

Common to all, as to settings: mRNA level, 48 h; actives raise or lower the signal
Read-out in experiment [1]: matrix metalloproteinase-10 (MMP10), MMP10 (gene 4319)
Kind of experiment: LTEA_HepaRG_MMP10: Life Technologies and Expression Analysis (LTEA) Assay for matrix metalloproteinase-10 (MMP10) using HepaRG (AID 2283517). The procedure, abridged:
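Transcript levels come from Fluidigm qRT-PCR normalized to three housekeeping genes, with curves fitted bidirectionally against 0.5% DMSO. Human HepaRG cells were dosed for 48 hours at concentrations up to 100 uM.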

Read-out in another experiment: MYC, MYC (gene 4609)
Nature of the experiment: LTEA_HepaRG_MYC: Life Technologies and Expression Analysis (LTEA) Assay for MYC using HepaRG (AID 2283518). The procedure, abridged: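 Differentiated HepaRG cells exposed 48 h in serum-free induction medium to 8 concentrations (top 100 uM, half-log steps; 0.5% DMSO), duplicate. MYC mRNA measured by Fluidigm qRT-PCR, normalized to ACTB, GAPDH, POLR2A; bidirectional fit versus DMSO.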

Read-out in experiment [2]: matrix metalloproteinase-3 (MMP3), MMP3 (gene 4314)
Kind of experiment: LTEA_HepaRG_MMP3: Life Technologies and Expression Analysis (LTEA) Assay for matrix metalloproteinase-3 (MMP3) using HepaRG (AID 2283519). The procedure, abridged: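 qRT-PCR read-out of MMP3 mRNA (normalised to three housekeeping genes) in HepaRG liver cells after 48 h chemical exposure; 8-point half-log series, top 100 uM, 0.5% DMSO vehicle. Bidirectional curve fitting against DMSO baseline.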

Read-out in experiment [3]: Paternally Expressed 10 (PEG10), PEG10 (gene 23089)
Nature of the experiment: LTEA_HepaRG_PEG10: Life Technologies and Expression Analysis (LTEA) Assay for Paternally Expressed 10 (PEG10) using HepaRG (AID 2283520).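 On AC50: PEG10 transcript by qRT-PCR normalised to ACTB GAPDH and POLR2A.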 The procedure, abridged: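 Human HepaRG cultures are dosed for 48 h across an eight-point half-log series starting at 100 uM, with 0.5% DMSO as vehicle and baseline. Gain or loss of PEG10 transcript is measured by qRT-PCR and fitted in both directions.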

Read-out in experiment [4]: Nuclear factor NF-kappa-B p105 subunit (Homo sapiens) (UniProt P19838)
Nature of the experiment: LTEA_HepaRG_NFKB1: Life Technologies and Expression Analysis (LTEA) Assay for Nuclear Factor Kappa B Subunit 1 (NFKB1) using HepaRG (AID 2283521).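 On outcome: TaqMan qRT-PCR transcript normalised to ACTB GAPDH and POLR2A housekeeping genes.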 The gist of the method: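 Differentiated human HepaRG cells in serum-free induction medium with 0.5% DMSO were exposed for 48 h to eight half-log concentrations, top 100 uM, in duplicate. NFKB1 mRNA measured by Fluidigm TaqMan qRT-PCR, normalised to ACTB, GAPDH and POLR2A; bidirectional fit versus DMSO.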

Read-out in experiment [5]: Protein phosphatase 2A (PPP2R4), PTPA (gene 5524)
Nature of the experiment: LTEA_HepaRG_PPP2R4: Life Technologies and Expression Analysis (LTEA) Assay for Protein phosphatase 2A (PPP2R4) using HepaRG (AID 2283522). The procedure, abridged: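 Cells were plated, cultured 48 h, switched to serum-free induction medium, then dosed for 48 h (8 points, max 100 uM, 0.5% DMSO). RNA was isolated and PPP2R4 expression measured by TaqMan qRT-PCR.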

Read-out in experiment [6]: Phosphatase and tensin (PTEN), PTEN (gene 5728)
Nature of the experiment: LTEA_HepaRG_PTEN: Life Technologies and Expression Analysis (LTEA) Assay for Phosphatase and tensin (PTEN) using HepaRG (AID 2283523). The gist of the method: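 HepaRG, 48 h exposure, 8-pt half-log series from 100 uM top, 0.5% DMSO vehicle, duplicates. Readout: Fluidigm qRT-PCR of PTEN transcript; housekeeping normalization (ACTB, GAPDH, POLR2A). Gain or loss fitted relative to DMSO baseline.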

Read-out in experiment [7]: solute carrier (SLC22A1), SLC22A1 (gene 6580)
Kind of experiment: LTEA_HepaRG_SLC22A1: Life Technologies and Expression Analysis (LTEA) Assay for solute carrier (SLC22A1) using HepaRG (AID 2283524).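 On AC50: TaqMan qRT-PCR normalized to ACTB GAPDH and POLR2A housekeeping genes.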 The procedure, abridged:
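qRT-PCR readout (TaqMan, Fluidigm arrays) of SLC22A1 transcript, normalized to three housekeeping genes; bidirectional curve fit relative to 0.5% DMSO vehicle. Differentiated human HepaRG cells, 48 h chemical exposure, top concentration 100 uM, half-log steps, eight points.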

Read-out in experiment [8]: Pyruvate Dehydrogenase Kinase 4 (PDK4), PDK4 (gene 5166)
Nature of the experiment: LTEA_HepaRG_PDK4: Life Technologies and Expression Analysis (LTEA) Assay for Pyruvate Dehydrogenase Kinase 4 (PDK4) using HepaRG (AID 2283525). The procedure, abridged:
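HepaRG (human liver line), 48 h chemical exposure, 8-pt half-log CRC top 100 uM, 0.5% DMSO vehicle, duplicates. Readout: TaqMan qRT-PCR of PDK4 mRNA, housekeeping-normalized; gain/loss fit relative to DMSO baseline.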

Read-out in experiment [9]: NAD(P)H dehydrogenase [quinone] 1 (NQO1), NQO1 (gene 1728)
Kind of experiment: LTEA_HepaRG_NQO1: Life Technologies and Expression Analysis (LTEA) Assay for NAD(P)H dehydrogenase [quinone] 1 (NQO1) using HepaRG (AID 2283526). The procedure, abridged:
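Transcript induction or suppression is quantified by qRT-PCR in human HepaRG liver cells dosed for 48 hours. Eight half-log concentrations topping at 100 uM are used, with 0.5% DMSO as vehicle and baseline.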

Structures are written as SMILES. The source made the active and inactive calls. How the source made its calls: active means hit-call score of the fitted dose curve at least 0.9, where 1 is the maximum; inactive means score below 0.9.

Nuclear factor NF-kappa-B p105 subunit (Homo sapiens), sequence (P19838 whole entry, looked up): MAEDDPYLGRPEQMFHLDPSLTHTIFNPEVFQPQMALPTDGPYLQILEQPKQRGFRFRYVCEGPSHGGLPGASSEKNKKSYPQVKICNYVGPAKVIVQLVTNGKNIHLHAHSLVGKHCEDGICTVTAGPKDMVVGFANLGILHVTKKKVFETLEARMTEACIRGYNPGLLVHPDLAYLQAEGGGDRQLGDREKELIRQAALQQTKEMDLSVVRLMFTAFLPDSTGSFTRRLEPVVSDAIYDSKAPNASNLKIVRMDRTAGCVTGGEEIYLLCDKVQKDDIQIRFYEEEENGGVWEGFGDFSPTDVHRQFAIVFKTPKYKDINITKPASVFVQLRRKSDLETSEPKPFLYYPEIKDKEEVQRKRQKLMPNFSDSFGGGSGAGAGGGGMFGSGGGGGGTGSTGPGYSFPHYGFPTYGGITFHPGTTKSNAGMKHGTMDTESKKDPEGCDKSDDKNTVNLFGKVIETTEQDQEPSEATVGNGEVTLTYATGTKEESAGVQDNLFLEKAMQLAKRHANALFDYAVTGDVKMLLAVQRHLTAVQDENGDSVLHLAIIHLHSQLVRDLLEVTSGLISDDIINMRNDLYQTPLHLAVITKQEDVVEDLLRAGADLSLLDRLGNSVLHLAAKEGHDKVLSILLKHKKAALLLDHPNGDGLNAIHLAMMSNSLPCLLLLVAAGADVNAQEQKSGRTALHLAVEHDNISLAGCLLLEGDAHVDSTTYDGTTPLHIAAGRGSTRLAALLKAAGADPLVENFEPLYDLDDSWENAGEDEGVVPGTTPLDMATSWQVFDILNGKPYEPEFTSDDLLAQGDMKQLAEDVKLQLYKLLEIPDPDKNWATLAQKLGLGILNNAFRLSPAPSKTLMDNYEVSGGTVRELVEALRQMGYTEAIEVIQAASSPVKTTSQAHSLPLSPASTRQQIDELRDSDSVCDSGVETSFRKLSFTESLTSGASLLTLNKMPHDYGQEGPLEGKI

Regarding `O=C(O)CN(CC(=O)O)CC(=O)O`, the outcome was “inactive” in [1]; “inactive” in the experiment with MYC, MYC (gene 4609); “inactive” in experiment [2]; “inactive” in experiment [3]; “inactive” in [4]; “inactive” in experiment [5]. For the same compound, the result in experiment [6], in experiment [7], in experiment [8] and in experiment [9] was inactive.

Regarding `Cc1cn([C@H]2C=C[C@@H](CO)O2)c(=O)[nH]c1=O`, the outcome in [1] is “inactive”; with MYC, MYC (gene 4609), “inactive”; in experiment [2] it was “inactive”; in [3], “inactive”; in experiment [5], “inactive”; in experiment [7] it was “inactive”. Further, the call in [8] and in experiment [9] was inactive.

Regarding `CCc1nc(N)nc(N)c1-c1ccc(Cl)cc1`, the compound was classed as inactive in experiment [1], in [2], in experiment [5] and in experiment [9]. In addition, the AC50 (commonly the concentration giving half of the maximal activity seen) with MYC, MYC (gene 4609) is 78.7 µM (active); in [3], 38.9 µM (active); in experiment [7], 21.1 µM (active); in experiment [8], 50 µM (active).

As to `CN(C)C(=O)NC1(c2ccccc2)CCN(CC[C@@]2(c3ccc(F)c(F)c3)CN(C(=O)c3ccccc3)CCO2)CC1`, the outcome in experiment [1] was “inactive”; in the experiment with MYC, MYC (gene 4609), “inactive”; in experiment [2], “inactive”; in experiment [5] it was “inactive”; in experiment [9], “inactive”. In addition, the AC50 in [3] was 1.35 µM (active); in experiment [7], 9.33 µM (active); in experiment [8], 21.1 µM (active).

With `CC(COCC(C)OC(=O)c1ccccc1)OC(=O)c1ccccc1` (stereo not drawn), the outcome in experiment [1] is “inactive”; with MYC, MYC (gene 4609), “inactive”; in experiment [2] it was “inactive”; in [3] it was “inactive”; in [5], “inactive”; in experiment [6], “inactive”. Also, the compound was called inactive in experiment [7], in experiment [8] and in [9].

As to `C=CCCCCCCCCCCCC`, the outcome is “inactive” in [1]; “inactive” in the experiment with MYC, MYC (gene 4609); “inactive” in experiment [2]; “inactive” in [3]; “inactive” in [4]; “inactive” in [5]. The compound was classed as inactive in [7], in [8] and in experiment [9].

Turning to `CC(C)(O)c1ccc(CNC(=O)c2cccnc2Oc2ccc(F)cc2)cc1`, the outcome in [1] was “inactive”; with MYC, MYC (gene 4609) it was “inactive”; in experiment [3] it was “inactive”; in experiment [5] it was “inactive”; in [7], “inactive”; in experiment [8] it was “inactive”. Also, the call in [9] was inactive. The AC50 in experiment [2] was 73.2 µM (active).

On to `CCCCc1nc2cccnc2n1Cc1ccc(-c2ccccc2-c2nnn[nH]2)cc1`, for which the outcome in experiment [1] is “inactive”; with MYC, MYC (gene 4609), “inactive”; in experiment [4], “inactive”; in experiment [5] it was “inactive”; in experiment [6] it was “inactive”; in [9], “inactive”. Further, the AC50 was 50 µM (active) in experiment [2], 65.5 µM (active) in experiment [7] and 28.6 µM (active) in [8].

Take `Cc1cc(SC2=C(O)C[C@@](CCc3ccc(N)cc3)(C(C)C)OC2=O)c(C(C)(C)C)cc1CO`: the outcome in [1] was “inactive”; with MYC, MYC (gene 4609), “inactive”; in experiment [2], “inactive”; in [4], “inactive”; in experiment [5] it was “inactive”; in experiment [6] it was “inactive”. The compound was called inactive in experiment [9]. Further, the results for the AC50 in [7] and in [8] were 7.05 µM (active) and 13.5 µM (active), respectively.

With `O=C(O)CC(O)(CC(=O)O)C(=O)O`, the outcome in experiment [1] was “inactive”; in the experiment with MYC, MYC (gene 4609), “inactive”; in [2] it was “inactive”; in experiment [3], “inactive”; in [4], “inactive”; in experiment [5] it was “inactive”. The outcome in [6], in [7], in experiment [8] and in experiment [9] was inactive.

`COc1ccc(OC(F)(F)F)cc1CN[C@H]1CCCN[C@H]1c1ccccc1`: the AC50 was 75.8 µM (active) in [1]; 7.25 µM (active) with MYC, MYC (gene 4609); 80.2 µM (active) in experiment [2]; 55.2 µM (active) in [3]; 90 µM (active) in [5]; 50 µM (active) in [7]. Moreover, the call in experiment [4], in experiment [8] and in experiment [9] was inactive.

As to `CC(C)NCC(O)c1ccc(O)c(O)c1` (stereo not drawn), the outcome was “inactive” in experiment [1]; “inactive” with MYC, MYC (gene 4609); “inactive” in experiment [2]; “inactive” in experiment [6]; “inactive” in experiment [8]; “inactive” in experiment [9]. The AC50 in experiment [3] was 0.149 µM (active); in [5], 0.155 µM (active); in experiment [7], 0.209 µM (active).

Consider `Cc1c(C)c2c(c(C)c1O)CCC(C)(COc1ccc(CC3SC(=O)NC3=O)cc1)O2` (stereo not drawn), for which the AC50 in experiment [1] is 48.5 µM (active); in experiment [3], 91.5 µM (active); in experiment [4], 77 µM (active). For the same compound, the outcome with MYC, MYC (gene 4609) is “inactive”; in experiment [2] it was “inactive”; in experiment [5] it was “inactive”; in experiment [8], “inactive”; in experiment [9], “inactive”.

Turning to `c1ccc2occc2c1`, the outcome in experiment [1] was “inactive”; with MYC, MYC (gene 4609) it was “inactive”; in [2], “inactive”; in [3] it was “inactive”; in experiment [4], “inactive”; in experiment [5], “inactive”. The compound was classed as inactive in [7], in experiment [8] and in [9].

On to `CCCCC(CC)CO` (stereo not drawn), for which the outcome was “inactive” in experiment [1]; “inactive” with MYC, MYC (gene 4609); “inactive” in experiment [2]; “inactive” in experiment [3]; “inactive” in experiment [4]; “inactive” in [5]. Besides, the call in experiment [6], in experiment [7] and in [8] was inactive.

For the compound `CSc1ccc(Oc2ccc(S(N)(=O)=O)cc2CN(C)C)cc1C`, the outcome is “inactive” in experiment [1]; “inactive” with MYC, MYC (gene 4609); “inactive” in experiment [2]; “inactive” in experiment [4]; “inactive” in experiment [5]; “inactive” in [6]. The call in experiment [7], in experiment [8] and in experiment [9] was inactive.

Take `O=C(O)c1[nH]n(-c2ccc(S(=O)(=O)O)cc2)c(=O)c1N=Nc1ccc(S(=O)(=O)O)cc1`: the outcome was “inactive” in experiment [1]; “inactive” with MYC, MYC (gene 4609); “inactive” in experiment [2]; “inactive” in [3]; “inactive” in [4]; “inactive” in experiment [5]. Moreover, the compound was classed as inactive in experiment [6], in [7], in experiment [8] and in experiment [9].

With `CC1(C)C(=O)NC(=O)N1CO`, the outcome in experiment [1] was “inactive”; with MYC, MYC (gene 4609), “inactive”; in experiment [2] it was “inactive”; in experiment [3], “inactive”; in experiment [4], “inactive”; in experiment [5], “inactive”. In addition, the result in experiment [6], in [7], in experiment [8] and in [9] was inactive.

Turning to `CCCCCCCCCCCCCCOS(=O)(=O)O`, the outcome was “inactive” in [1]; “inactive” in the experiment with MYC, MYC (gene 4609); “inactive” in [2]; “inactive” in experiment [3]; “inactive” in [5]; “inactive” in experiment [6]. The result in [9] was inactive. Further, the AC50 in experiment [7] is 80.6 µM (active); in experiment [8], 49.6 µM (active).

For the compound `Nc1nc(=S)c2[nH]cnc2[nH]1`, the call in experiment [1], in [2], in [5], in experiment [6], in experiment [8] and in experiment [9] was inactive. Besides, the AC50 in the experiment with MYC, MYC (gene 4609) is 11.4 µM (active); in experiment [3], 7.2 µM (active).
